The sample as a whole holds a higher share of hits than the screen did.
KDM5B inh: blocks human KDM5B histone demethylase activity | Q9UGL1 | KDM5B demethylase, FDH-coupled NADH fluorescence (FDH is formaldehyde dehydrogenase) | Potency, µM (highest dose often 57.7 µM), most hits filed as inhibitors | 220,000 tested, 2.6% active; active = well fitted inhibition curve with a large enough effect; note: 0% is about no effect; nearly all actives have a fitted effect of over 70% in size
Target sequence (Q9UGL1 whole entry, looked up): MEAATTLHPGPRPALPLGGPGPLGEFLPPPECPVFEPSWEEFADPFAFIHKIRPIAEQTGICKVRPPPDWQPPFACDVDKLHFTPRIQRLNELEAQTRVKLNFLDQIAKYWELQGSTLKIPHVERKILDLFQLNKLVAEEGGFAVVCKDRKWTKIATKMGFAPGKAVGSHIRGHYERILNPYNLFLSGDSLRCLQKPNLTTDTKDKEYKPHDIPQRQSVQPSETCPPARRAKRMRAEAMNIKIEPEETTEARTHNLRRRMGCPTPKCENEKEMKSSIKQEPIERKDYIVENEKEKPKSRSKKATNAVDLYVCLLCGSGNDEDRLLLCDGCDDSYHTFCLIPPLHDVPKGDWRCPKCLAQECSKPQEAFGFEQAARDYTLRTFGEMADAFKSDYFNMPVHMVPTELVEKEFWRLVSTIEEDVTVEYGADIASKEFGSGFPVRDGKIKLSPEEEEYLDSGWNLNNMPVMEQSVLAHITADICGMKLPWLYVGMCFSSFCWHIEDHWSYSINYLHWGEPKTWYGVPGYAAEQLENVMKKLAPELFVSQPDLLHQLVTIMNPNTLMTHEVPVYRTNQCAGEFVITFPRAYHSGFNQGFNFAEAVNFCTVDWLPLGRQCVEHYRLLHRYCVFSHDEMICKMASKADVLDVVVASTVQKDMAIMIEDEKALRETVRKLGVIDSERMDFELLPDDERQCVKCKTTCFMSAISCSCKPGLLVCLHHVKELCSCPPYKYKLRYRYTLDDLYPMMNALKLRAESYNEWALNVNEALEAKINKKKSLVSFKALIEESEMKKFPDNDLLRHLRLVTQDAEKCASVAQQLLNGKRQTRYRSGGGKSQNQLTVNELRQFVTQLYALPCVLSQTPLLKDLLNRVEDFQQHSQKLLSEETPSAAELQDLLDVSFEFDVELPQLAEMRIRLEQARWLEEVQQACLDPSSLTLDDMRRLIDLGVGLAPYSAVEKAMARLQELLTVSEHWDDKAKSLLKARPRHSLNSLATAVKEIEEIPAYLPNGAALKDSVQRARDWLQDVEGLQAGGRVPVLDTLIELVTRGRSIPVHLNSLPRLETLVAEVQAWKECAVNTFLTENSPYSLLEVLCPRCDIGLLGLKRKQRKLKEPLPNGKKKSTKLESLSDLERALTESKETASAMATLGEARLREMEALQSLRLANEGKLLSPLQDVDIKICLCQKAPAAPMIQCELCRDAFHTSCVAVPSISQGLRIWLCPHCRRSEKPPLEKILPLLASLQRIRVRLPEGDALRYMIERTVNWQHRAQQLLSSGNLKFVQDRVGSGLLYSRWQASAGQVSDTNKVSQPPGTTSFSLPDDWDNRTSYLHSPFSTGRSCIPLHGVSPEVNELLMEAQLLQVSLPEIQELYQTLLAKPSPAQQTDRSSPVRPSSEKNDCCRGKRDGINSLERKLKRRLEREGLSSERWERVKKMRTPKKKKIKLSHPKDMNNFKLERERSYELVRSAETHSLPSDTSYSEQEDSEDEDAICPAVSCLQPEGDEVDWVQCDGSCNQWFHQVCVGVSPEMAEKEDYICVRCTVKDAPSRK
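Compound dilutions met 200 nM (final) KDM5BΔAP for 10 min at room temperature before substrate addition. The substrate mix held 12.5 µM H3K4me3 with cofactors 25 µM α-ketoglutarate and 50 µM Fe²⁺. NADH signal gain over 30 min defined activity.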
* marks the source's active call; other numbers are inactive results. Potency is the fitted concentration of half-maximal effect.

COCCn1c(C)nnc1-c1cc(-c2cccc(CO)c2)ccn1 was read as KDM5B inh inactive.
O=C(c1ccccc1Cl)N1CCN(C(=O)c2nnn3c2COC(c2ccccc2)C3)CC1 (stereo not drawn) was read as KDM5B inh inactive.
C[C@@H](NC(=O)c1cccnc1)c1onc(-c2cccnc2)c1C(=O)O was read as KDM5B inh inactive.
For COc1ncccc1-c1ccnc(-c2nnc(C)n2Cc2ccccc2)c1 the results were KDM5B inh 28µM*.
For Cc1ccc(NC(=S)NCCC(c2ccccc2)c2ccccc2)cc1 the results were KDM5B inh inactive.
`COc1ccccc1-c1cc(NCC2CCOCC2)c2onc(C)c2n1` gave KDM5B inh inactive.
`CCOC(=O)N1CCN(C(=O)c2cc3cc(C)ccc3[nH]2)CC1` gave KDM5B inh inactive.
Screening Cc1cn2nc(C(=O)N3CCCC3)cc2c(N2CCSCC2)n1 returned KDM5B inh 28µM*.
COc1cccc(-c2nc3cc4c(cc3cc2CN2CCCOCC2)OCO4)c1OC was read as KDM5B inh 28µM*.
For Cc1cccc(N2CCN(c3cc(C(=O)O)c4cc(NC(=O)c5ccccc5)ccc4n3)CC2)c1 the results were KDM5B inh inactive.
For COc1ccc2nc(SCC(=O)N3CCN(S(=O)(=O)c4ccc(C)cc4)C3)[nH]c2c1 the results were KDM5B inh inactive.
`Cc1cc(OCC(=O)Nc2ccc3c(c2)OCCO3)c2c(C)cc(=O)oc2c1` gave KDM5B inh inactive.
Screening Cc1cccc(CN2CCN(Cc3nc(-c4cccs4)oc3C)CC2CCO)n1 (stereo not drawn) returned KDM5B inh 25µM*.
CSc1ccc(CCNC(=O)CCc2nnc3ccc(NCc4ccc(Cl)cc4)nn23)cc1 was read as KDM5B inh inactive.
Screening O=C(Nc1cccc(OC(F)(F)F)c1)[C@@H]1COCC(=O)N1Cc1ccc(F)cc1 returned KDM5B inh inactive.
CN(C)Cc1cn2c(=O)n(C)cc(-c3ccc(F)c(Cl)c3)c2n1 was read as KDM5B inh inactive.
C[S+](=O)([O-])Nc1cccc(N2C[C@@H]3C(C(=O)NC4CCOCC4)=NO[C@@H]3C2)c1 was read as KDM5B inh inactive.
N#Cc1cccc(-c2cn3c(n2)N(C(=O)c2ccccn2)CCC3)c1 was read as KDM5B inh 18µM*.
CC(=O)Nc1ccc(CN2CCCCC23Cc2ccccc2CN(C(=O)C(C)C)C3)cc1 (stereo not drawn) was read as KDM5B inh inactive.
`CC1=C(C(=O)OCC2CCCCC2)C(c2ccc(F)cc2F)CC(=O)N1` (stereo not drawn) gave KDM5B inh inactive.
Screening Cc1ccc(S(=O)(=O)c2nnn3c2nc(N2CCCCC2)c2ccccc23)cc1 returned KDM5B inh inactive.
`Cc1ccc(C(=O)c2c(C)c(CCC#N)n3ccccc23)cc1C` gave KDM5B inh inactive.
CCC1CCc2c(sc(NC(=O)C(C)C)c2C#N)C1 (stereo not drawn) was read as KDM5B inh inactive.
Cc1ccc(C2=C(O)C(=O)N(Cc3ccccc3)C2c2cccc(F)c2)cc1 (stereo not drawn) was read as KDM5B inh inactive.
For O=[S+]([O-])(c1cccnc1)c1nnn2c1nc(N1CCOCC1)c1ccccc12 the results were KDM5B inh inactive.
COc1ccc(-c2ccccc2NC(=O)C2CCCN(Cc3cccnc3)C2)cc1 (stereo not drawn) was read as KDM5B inh inactive.
Screening O=c1cc(-c2ccncc2)oc2c(-c3cccc(CO)c3)nccc12 returned KDM5B inh 35µM*.
`O=C(CCn1c(=O)c2cccn2c2cccnc21)N1CCN(c2ccc(F)cc2)CC1` gave KDM5B inh inactive.
Screening Cc1cc(N2CCC3(CCCN(CC4CCC4)C3=O)C2)nc2ccccc12 (stereo not drawn) returned KDM5B inh 28µM*.
COCCn1c(C)nnc1-c1cc(-c2cccc(N(C)C)c2)ccn1 was read as KDM5B inh inactive.
`CNC(C)c1ccc(OC(F)(F)F)cc1` (stereo not drawn) gave KDM5B inh inactive.
For O=C(CN1CCN(C(=O)c2ccc3ccccc3c2)CC1)Nc1ccccc1Cl the results were KDM5B inh inactive.
For C/C(=N/Nc1cccc([N+](=O)[O-])c1)c1ccc(Br)cc1 the results were KDM5B inh inactive.
For CN1CC2(CCCN(CC3CC3)C2)c2cc(C(=O)NCCc3ccccc3)ccc21 (stereo not drawn) the results were KDM5B inh 35µM*.
Screening CCN(CC)C(=O)c1noc2c1CC(C(C)(C)C)CC2 (stereo not drawn) returned KDM5B inh inactive.
For COc1ccc(CN2Cc3cc(NC(=O)c4ccc(Cl)cc4)ccc3OC(C)C2=O)c(OC)c1 (stereo not drawn) the results were KDM5B inh 25µM*.
CCN(CC)CCNCc1sccc1C was read as KDM5B inh inactive.
For CCc1ccc(CN2CCCC(CNC(=O)c3cccc(OC)c3OC)C2)o1 (stereo not drawn) the results were KDM5B inh inactive.
Screening O=C(CNC(=O)c1ccc(F)cc1)OCc1ncc(-c2ccccc2)o1 returned KDM5B inh inactive.
N#Cc1ccc(C(=O)NCCc2ccccn2)cc1 was read as KDM5B inh inactive.
For CC(=O)Nc1cccc(-c2ccc3c(n2)c(=O)ncn3Cc2ccccc2)c1 the results were KDM5B inh inactive.
For COc1cc(OC)cc(-c2nc(C3CC(=O)N(c4ccc(OC)c(OC)c4)C3)no2)c1 (stereo not drawn) the results were KDM5B inh 28µM*.
`Cn1c(=O)c2c(ncn2CCCC(=O)Nc2cccc(N3CCCC3=O)c2)n(C)c1=O` gave KDM5B inh inactive.
`C/C(=N\NC(=O)C1CC1c1ccc(C(C)(C)C)cc1)c1ccc2c(c1)CCCC2` (stereo not drawn) gave KDM5B inh inactive.
`O=C(CSc1nnc(-c2ccc(Cl)cc2)n1Cc1ccco1)N1CCCC1` gave KDM5B inh inactive.
For O=C(NCc1nnc2cc(-c3nc(C4CC4)no3)ccn12)c1ccc2[nH]ccc2c1 the results were KDM5B inh inactive.
`COCc1ccc2c(c1)c(OC(C)(C)C(=O)NCc1ccncc1)nn2Cc1cccc(OC)c1` gave KDM5B inh inactive.
For CC(C)NC(=O)c1cnc2c(c1)N(C(=O)Cc1ccc(C(C)C)cc1)CCC2 the results were KDM5B inh inactive.
Screening CC(=O)N1CCC(C(=O)N[C@H]2CCN3C(=O)N(c4ccc(OC(F)(F)F)cc4)C(=O)[C@@H]3C2)CC1 returned KDM5B inh inactive.
For COCCCNC(=O)c1ccc2c(c1)n(Cc1ccc(OC)cc1)c(=O)c1ccnn12 the results were KDM5B inh inactive.
`Cc1cccc(-c2ocnc2C(=O)Nc2ccccc2C)c1` gave KDM5B inh inactive.
Screening Cc1ccc(Nc2nc(CN3CCN(S(=O)(=O)c4ccc(C)cc4)CC3)cs2)cc1 returned KDM5B inh inactive.
Screening COCCO[C@H]1C(=O)N(C2CCN(C(=O)NC3CCCCC3)CC2)[C@H]1c1ccncc1 returned KDM5B inh inactive.
CC1Cc2cc(S(N)(=O)=O)ccc2N1CC(=O)Nc1ccc(Cl)cc1F (stereo not drawn) was read as KDM5B inh inactive.
Cc1cc(CNC(=O)c2cc(C)nc3ccccc23)c2ccccc2n1 was read as KDM5B inh inactive.
Screening COCCN1Cc2ccc(NCC(C)C)nc2C(C)(C(=O)NCc2cccnc2)C1 (stereo not drawn) returned KDM5B inh 32µM*.
For COC1CCN(C(=O)Cn2c3c(c(=O)n2Cc2ccccc2)CCN(Cc2ccccc2)C3)CC1 the results were KDM5B inh inactive.
Screening CNC(=O)[C@@H]1CN(C(=O)C2(c3ccc(OC)cc3)CC2)C[C@H]1CO returned KDM5B inh inactive.
